Source: PubChem (several laboratories)
Autofluor counter = flagged as autofluorescent in microsphere protease counterscreen | fluorescence intensity (concentration not given with the values) | 360,000 tested, 3.1% active | compound autofluorescence counterscreen, microsphere flow cytometry; hits give high values; in the data active = fluorescence intensity above about 16000; inconclusive = no clear call, values can overlap the other calls
BoNT-F LC inh = BoNT F light chain protease inhibition; Multiplex microsphere protease cleavage assay, flow cytometry; inhibition, % at 10 µM; 360,000 tested, 0.22% active; in the data active = inhibition above about 35%, passing the limit was not always enough; inconclusive = no clear call, values can overlap the other calls
BoNT A protease = BoNT A light chain protease inhibition; multiplex microsphere protease substrate cleavage, flow cytometry; inhibition, % at 10 µM; 360,000 tested, 0.17% active; AID 588499
3CLpro inhibitor = SARS-CoV 3CLpro protease inhibition | P0C6X7 | 290,000 tested, 0.14% active | inhibition, % at 6 µM | recombinant SARS-CoV 3CLpro, quenched FRET peptide cleavage | AID 1706; in the data active = inhibition above about 12%
BJeLR viability = BJeLR cell viability loss; BJeLR (HRASV12) viability, CellTiter-Glo ATP luminescence, 48 h; inhibition, % (concentration not given with the values); 300,000 tested, 0.17% active; in the data active = inhibition above about 50%; inconclusive = no clear call, values can overlap the other calls
Anthrax LF inh2 = blocks Bacillus anthracis lethal factor protease | P15917 | multiplex microsphere protease cleavage assay, LF | inhibition, % at 10 µM | 360,000 tested, 0.12% active | AID 588501
Each line names hits and unclear results; the compound was inactive in the other large screens. In the library only some 3.6% were active in any assay of this set; here they are far more common. Cut-off read from the data, not from the text of the source, unless noted: active = inhibition above about 30%; inconclusive = no clear call, values can overlap the other calls; inactive = below that.

CC[C@]12c3[nH]c4ccc(Cl)cc4c3CCN1C(=O)[C@@H](CC(=O)NC/C=C(\C)CCC=C(C)C)C[C@@H]2C(=O)N1CCN(C(=O)c2ccco2)CC1	none (no result: 3CLpro inhibitor, BJeLR viability)
N/C(=N\OC(=O)c1ccc(Cl)c([N+](=O)[O-])c1)c1ccccc1	BoNT-F LC inh 63.0
O=C1CSc2ccc(C(=O)N3CCN(c4ccccn4)CC3)cc2N1	Autofluor counter 25914, BoNT A protease inconclusive
CCCC(=O)Nc1ccccc1NC(=O)C1CCCCC1	Autofluor counter 23241
CN(CCOc1ccc(Cl)cc1)c1ccc(S(=O)(=O)N2CCCCC2)cn1	Autofluor counter 24914, BoNT A protease inconclusive (no result: BJeLR viability)
CN(Cc1nc2ccccc2c(=O)[nH]1)C(=O)c1cccc(NC(=O)c2cccs2)c1	none (no result: 3CLpro inhibitor, BJeLR viability)
O=C(NC1CCCCC1)c1ccc(S(=O)(=O)NCc2ccco2)cc1	Autofluor counter 21532
O=C(NC(=S)NNC(=O)c1cccs1)c1ccco1	Autofluor counter 23561
Cc1cc(NCCC(C)C)n2nc(C)c(-c3ccccc3)c2n1	Autofluor counter 24144
O=C(NCCc1ccccc1)c1cccnc1	none
Cc1cc(C)n(C(=O)Cn2nc(C(F)F)cc2C)n1	Autofluor counter 21933
C[C@@H]1C[C@H]2OC(=O)C3(CO3)[C@H]2[C@H](O)[C@]2(C)C(=O)C3OC3[C@@H]12 (stereo not given in full)	BJeLR viability 72.9 (no result: Autofluor counter, BoNT-F LC inh, BoNT A protease, 3CLpro inhibitor, Anthrax LF inh2)
O=C(CSc1nnc2scc(-c3ccccc3)n12)Nc1nsc(-c2ccc(Cl)cc2)n1	none
Cc1cc(/C=C(\C#N)C(=O)Nc2ccccc2)c(C)n1-c1ccc2c(c1)OCO2	Autofluor counter 20884
Cc1ccc(OCC(=O)Nc2cccc(S(=O)(=O)N3CCCCCC3)c2)c([N+](=O)[O-])n1	none
CCN(CC)c1ccc(C=C2C(=O)OC(c3ccccc3)OC2=O)cc1 (stereo not given)	none
CC1CN(C(=O)c2ccccc2NS(=O)(=O)c2ccc(Cl)cc2)CC(C)O1 (stereo not given)	none (no result: 3CLpro inhibitor, BJeLR viability)
CC(=C1C(=O)c2ccccc2C1=O)N1CCC(C(N)=O)(N2CCCCC2)CC1	Autofluor counter 23736
O=Cc1cnc(N2CCOCC2)nc1	none
Cc1ccc2ncc([N+](=O)[O-])n2c1	Autofluor counter 21684
C=CCn1c(N2C(=O)CC(Cc3ccccc3)C2=O)nc2ccccc21 (stereo not given)	Autofluor counter 22688
CN1CCN(c2nc(N(C)C)oc(=O)c2C#N)CC1	Autofluor counter 22716
O=C(NCc1cc2ccccc2[nH]1)C1CCC(=O)N(CC2CCCCC2)C1 (stereo not given)	none (no result: 3CLpro inhibitor, BJeLR viability)
Cc1ccc2c(c1)c1n[nH]c(=S)nc1n2CCc1ccccc1	none
Nc1ccc2c(c1)C(=O)c1ccccc1-2	BoNT-F LC inh inconclusive (no result: 3CLpro inhibitor)
CN1CCN(c2nc(-c3ccccn3)nc3ccccc23)CC1	Autofluor counter 23212
CC(C)(C)C(=O)n1nc(-c2ccccc2)oc1=O	none
Cc1ccc(F)c(S(=O)(=O)NC(=O)C2(C)CCN2C(=O)Cc2ccsc2)c1 (stereo not given)	none (no result: 3CLpro inhibitor, BJeLR viability)
c1ccc(-n2ncc3c(NCCCN4CCOCC4)ncnc32)cc1	Autofluor counter 18090
O=C(COC(=O)c1nc(Cl)c(Cl)c(Cl)c1Cl)NCc1ccccc1	none (no result: 3CLpro inhibitor, BJeLR viability)
CC(C)CNC(=S)NNC(=O)c1ccco1	Autofluor counter 22008
CCOc1ccc(N=Cc2c(C)[nH]n(-c3nc4ccccc4[nH]3)c2=O)cc1	BJeLR viability 65
COc1ccc(CN(CCC(c2ccccc2)c2ccc(OC(C)C)cc2)C(=O)CCl)cc1OC (stereo not given)	BJeLR viability 68
CCC(C)C(=O)OCC1(c2ccc(C)cc2OC(=O)C(C)C)CO1 (stereo not given)	BJeLR viability 53.0 (no result: 3CLpro inhibitor)
CCCCNS(=O)(=O)c1ccc(NC(=O)c2c(-c3ccccc3Cl)noc2C)cc1	Autofluor counter 19198
CCN(CC)S(=O)(=O)c1ccc2oc(C(=O)Nc3ccc(OC)cc3OC)c(C)c2c1	Autofluor counter 24222
COc1ccc(N(CC(O)CN2CCCCC2)S(=O)(=O)c2ccc(C)cc2)cc1 (stereo not given)	Autofluor counter 20804, BoNT A protease inconclusive
Cc1cc(C(F)(F)F)nc(SCC(=O)c2cccc([N+](=O)[O-])c2)n1	Autofluor counter 17551
CCc1ccc(NCCC(=O)c2ccc(Cl)cc2)cc1	none
CCOC(=O)[C@@H]1[C@H]2COc3ccccc3[C@H]2N2C(=O)N(c3ccccc3)C(=O)[C@]12C	none
Cc1cc(C)nc(N2CCC(C(=O)Nc3ccc4c(c3)CCC4)CC2)n1	Autofluor counter 21599
C=CCNC(=O)CCCc1ccccc1	Autofluor counter 23759
O=C(NCc1ccco1)c1ccc2nc3sc4c(c3c(=O)n2c1)CCCC4	none (no result: Autofluor counter, BoNT-F LC inh, BoNT A protease, Anthrax LF inh2)
CC(C)NC(=O)NC(=O)CSc1ncc(C(F)(F)F)cc1Cl	Autofluor counter 22963
CC1(C(=O)Nc2ccc(Cl)cc2)Cc2c(-c3cccc(C(F)(F)F)c3)ccnc2O1 (stereo not given)	none (no result: 3CLpro inhibitor, BJeLR viability)
CCCc1cc(=O)[nH]c(SCC(=O)Nc2cc(S(=O)(=O)N3CCOCC3)ccc2Cl)n1	none (no result: 3CLpro inhibitor, BJeLR viability)
O=C(c1ccc2c(c1)OCCO2)N1CCN(c2ccccn2)CC1	Autofluor counter 17835
Cc1cc(C)cc(-n2nnnc2-c2cn(C)nc2C(F)(F)F)c1	none
O=C(c1ccccc1)c1nn(-c2ccccc2)c2nnc(Cc3ccccc3)c(=O)n12	Autofluor counter 17139
CCC(=O)Nc1cc(ON=C(C)C)cc([N+](=O)[O-])c1	none
Cc1cc(O)c(C(C[N+](=O)[O-])c2ccc(Cl)cc2Cl)c(=O)o1 (stereo not given)	Autofluor counter 17730
O=C(CCc1ccccc1)n1nc(-c2ccccc2)nc1NCc1ccco1	Autofluor counter 23164
CC(C)Oc1ccc(CSc2nnc3n(C)c(=O)c4c5c(sc4n23)CCCC5)cc1	Autofluor counter 24669, BoNT A protease inconclusive
Cc1cc(NCCCN2CCOCC2)n2nc(C)c(-c3ccccc3)c2n1	none
c1ccc(-c2nc3ccccc3nc2-c2ccccn2)nc1	Autofluor counter 22188
NS(=O)(=O)c1ccc(NC(=O)COC(=O)CN2C(=O)C3CC=CCC3C2=O)cc1 (stereo not given)	none (no result: 3CLpro inhibitor, BJeLR viability)
CN(C)S(=O)(=O)c1cccc(NC(=S)NCCCn2ccnc2)c1	none
O=C(O)C1Oc2ccccc2C1c1ccccc1 (stereo not given)	none (no result: 3CLpro inhibitor, BJeLR viability)
CCOc1ccc(C(=O)Nc2cnn(Cc3ccc(Cl)c(Cl)c3)c2)cc1	Autofluor counter 16229
CC(=O)NCC(=O)N(C)C(C(=O)Nc1ccc(C(C)C)cc1)c1ccccc1 (stereo not given)	none
CCOc1ccc(NC(=O)c2ccc(F)c(S(=O)(=O)N3CCN(c4ccccn4)CC3)c2)cc1	Autofluor counter 16376, BoNT A protease inconclusive
CCOc1cc2c3c(c1)C1(Nc4ccccc4S1)C(=O)N3C(C)(C)CC2C (stereo not given)	Autofluor counter 23624, BoNT A protease inconclusive
CC(=O)c1ccc(N2CCN(C(=O)c3ccccc3SCC(=O)NCc3ccco3)CC2)c(F)c1	none (no result: 3CLpro inhibitor, BJeLR viability)
CN1CCN(C(=O)c2cc(Cl)cc(Cl)c2)CC1	BoNT-F LC inh inconclusive
